KCNQ2 enhance: potentiators of rat KCNQ2 potassium channel | O88943 | actives 0.54% (n = 310,000) | CHO-K1 KCNQ2, FluxOR thallium flux fluorescence; active compounds read high | B-score at 10 µM;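 active means fluorescence ratio B-score at least 3 SD of library B-scores, with initial fluorescence B-score within 3 of them, cut at about 5.3 in these data; same plate scores as AID 2156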;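 further: B-score of peak minus minimum over baseline fluorescence ratio after K+ and Tl+ stimulus; positive B-score means potentiation of KCNQ2 with more thallium influx and brighter signal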
KCNQ2 block: blocks the rat KCNQ2 potassium channel | O88943 | CHO-K1 KCNQ2, FluxOR thallium flux, 20 min; active compounds read low | B-score at 10 µM | actives 1.1% (n = 310,000);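 active means fluorescence ratio B-score at most minus 3 library SDs, with starting brightness B-score within 2 library SDs, cut at about -5.5 in these data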
Kir21 confirm: confirmation of mouse Kir2.1 potassium channel inhibitors; shares compounds with KCNQ2 enhance; Kir2.1-expressing cells, FluxOR thallium flux fluorescence; active compounds read low; Tl flux remaining, % of negative control (active compounds read low), % at 10 µM; actives 41% (n = 2,300); AID 2032;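 active means Primary-screen hit whose thallium flux fell at least 3 control SD below untreated wells in both duplicates, with normal baseline fluorescence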
Target sequence (P35561 whole entry, looked up): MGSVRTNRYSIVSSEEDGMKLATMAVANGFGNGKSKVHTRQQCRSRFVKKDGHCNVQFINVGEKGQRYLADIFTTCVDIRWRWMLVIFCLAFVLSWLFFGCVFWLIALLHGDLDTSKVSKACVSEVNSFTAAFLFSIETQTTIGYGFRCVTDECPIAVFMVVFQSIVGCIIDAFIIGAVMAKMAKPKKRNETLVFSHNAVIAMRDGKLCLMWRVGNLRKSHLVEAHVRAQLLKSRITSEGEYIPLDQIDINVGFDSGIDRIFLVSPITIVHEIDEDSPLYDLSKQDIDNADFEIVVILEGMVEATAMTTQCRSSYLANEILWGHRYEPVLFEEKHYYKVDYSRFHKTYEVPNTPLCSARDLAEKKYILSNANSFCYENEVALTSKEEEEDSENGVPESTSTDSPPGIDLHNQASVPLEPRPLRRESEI
HEK293 ctr: parental HEK293 activity in Kir2.1 inhibitor counter-screen; shares compounds with KCNQ2 enhance; parental HEK293 cells, FluxOR thallium flux fluorescence; 0% = unstimulated blank wells; FluxOR signal as % of negative control (100 = no effect), % at 10 µM; actives 19% (n = 2,300);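 active means dye signal at least 3 control SD above or below untreated wells in both duplicates, raw fluorescence within 3, either direction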;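 further: percent is based on the flux ratio of peak minus minimum fluorescence over baseline F0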
CHO-K1 Tl ctr: counter-screen for KCNQ2 potentiators: effect in parental CHO-K1 cells | shares compounds with KCNQ2 enhance | FluxOR thallium flux fluorescence; zero = vehicle mean+3SD, 100% = vehicle-minus-blank window | activity increase over 3SD of controls, % at 10 µM | actives 43% (n = 1,200) | AID 2282;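 active means signal rise of at least 3 SD above the untreated control mean, in both duplicate wells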;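 further: counter screen of KCNQ2 potentiator hits so any rise reflects channel-independent effects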
KCNQ1 sel pot: selectivity of KCNQ2 potentiators: effect on human KCNQ1 | activation over 3SD threshold, % at 10 µM | AID 2283 | CHO KCNQ1 stable, FluxOR thallium flux fluorescence; beyond 3SD, as % of vehicle-control signal | actives 28% (n = 1,200) | shares compounds with KCNQ2 enhance;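 active means fluorescence ratio rise of at least 3 SD of vehicle wells above their mean, in both replicate wells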
KCNQ2 pot conf: confirmation of rat KCNQ2 potassium channel potentiators; CHO-KCNQ2 cells, FluxOR thallium flux fluorescence; potentiation, less the hit threshold, % at 10 µM; shares compounds with KCNQ2 enhance; actives 68% (n = 1,200);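 active means fluorescence ratio rising 3 SD or more over the vehicle control mean in both replicates, plus primary screen hit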;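 further: peak minus minimum thallium fluorescence divided by baseline after K/Tl stimulus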
Kir2-1 sel: selectivity of KCNQ2 potentiators: effect on mouse Kir2.1; activity over 3SD threshold, % at 10 µM; actives 2% (n = 1,200); shares compounds with KCNQ2 enhance; AID 2345; HEK293 Kir2.1, FluxOR thallium flux fluorescence;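 active means fluorescence ratio rise of at least 3 SD above the vehicle-control mean, seen in both replicates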
KCNQ2 W236L pot: KCNQ2 potentiators acting on retigabine-insensitive rat KCNQ2 W236L mutant. current increase over 3SD of negative controls (%), active compounds read high, % at 25 µM. shares compounds with KCNQ2 enhance. actives 10% (n = 940). CHO KCNQ2-W236L, automated patch clamp current. AID 2558;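 active means current increase at least 3 SD of the untreated controls above them in both duplicate recordings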
Each line names hits and unclear results; the compound was inactive in the other large screens (follow-up assays come after a bar, where shown). Only some compounds are listed: those with a hit (about 1.6% of all), similar ones and a draw of the others.

O=c1cccc2n1CC1CC2CN(S(=O)(=O)c2cc(Cl)ccc2Cl)C1 (stereo not drawn)	none
N=C1c2ccccc2CN1c1ncccn1	none
O=C(c1ccc(F)cc1)C(Cc1ccccc1)N1CCCCC1 (stereo not drawn)	none
O=C1N(c2nncs2)CCN1[N+](=O)[O-]	none
COc1ccc(-[n+]2c(-c3ccccc3)cc(-c3ccccc3)cc2-c2ccccc2)cc1	KCNQ2 block -8.37 | Kir21 confirm 26.5% | HEK293 ctr inactive
CC(C)Sc1nnc(OC(=O)N(C)C)n1-c1ccccc1	none (no result: KCNQ2 enhance)
COc1cc(C)c(CNCCc2c[nH]c3ccccc23)cc1C	none (no result: KCNQ2 enhance) | Kir21 confirm 39.5% | HEK293 ctr inactive
Cc1[nH]c2ccc(OC(F)(F)F)cc2c1CCNCc1cccc([N+](=O)[O-])c1	none (no result: KCNQ2 enhance)
COc1ccc(CNCCc2c[nH]c3ccccc23)c(OC)c1C	none | Kir21 confirm 46.5% | HEK293 ctr inactive
NC1=NC(c2cccnc2)n2c(nc3ccccc32)N1 (stereo not drawn)	none (no result: KCNQ2 enhance)
Cc1cc(-c2ccccc2)cc(-c2ccccc2)[n+]1CCc1ccccc1	KCNQ2 block -5.72 | Kir21 confirm 45.0% | HEK293 ctr inactive
CCOC(C[n+]1c(-c2ccccc2)cc(C)cc1-c1ccccc1)OCC	none
O=C(CCCN1CCC2(CC1)C(=O)NCN2c1ccccc1)c1ccc(F)cc1	KCNQ2 enhance 6.05 | Kir21 confirm inactive | HEK293 ctr inactive | CHO-K1 Tl ctr 5.3 | KCNQ1 sel pot 63.7 | KCNQ2 pot conf 16.9 | Kir2-1 sel inactive | KCNQ2 W236L pot inactive
CN[C@@H]1C[C@@H](c2ccc(Cl)c(Cl)c2)c2ccccc21	none (no result: KCNQ2 enhance) | Kir21 confirm 27.5% | HEK293 ctr inactive
CCCCCn1c(=O)c(C(=O)NCCc2ccccc2)c(O)c2ccccc21	none (no result: KCNQ2 enhance)
Cc1cnc(NC(=O)CN2CCCCC2)s1	none
Clc1ccc(C[n+]2c(-c3ccccc3)cc(-c3ccccc3)cc2-c2ccccc2)cc1	KCNQ2 block -7.22 | Kir21 confirm 17.0% | HEK293 ctr inactive
CC(=O)N1CC(=O)Nc2ccc(C)cc2C1c1ccccc1 (stereo not drawn)	none (no result: KCNQ2 enhance)
CC(C)[N+](C)(CCC(C(N)=O)(c1ccccc1)c1ccccc1)C(C)C	none
Fc1ccc(C[n+]2c(-c3ccccc3)cc(-c3ccccc3)cc2-c2ccccc2)cc1	KCNQ2 block -6.33 | Kir21 confirm 24.5% | HEK293 ctr inactive
CN1CCN(C(=O)OC2c3nccnc3C(=O)N2c2ccc(Cl)cn2)CC1 (stereo not drawn)	none (no result: KCNQ2 enhance)
O=C1CCN(C(=O)Cc2ccccc2[N+](=O)[O-])CC1	none
Cc1ccc(NC(=O)CSc2nnc([C@@H](N)Cc3c[nH]c4ccccc34)o2)c(C)c1	none
COc1ccc(-n2c(/C=C/c3ccc(O)cc3)nc3ccccc3c2=O)cc1	none (no result: KCNQ2 enhance)
Cc1ccc(-c2cc(-c3ccccc3)cc(-c3ccccc3)[n+]2-c2ccccc2C(=O)O)cc1	none (no result: KCNQ2 enhance)
O=C(Nc1ccc(F)cc1F)c1cccnc1Oc1cccc(C(F)(F)F)c1	none
COC(=O)C1=CO[C@@H](C)[C@@H]2CN(CCc3c[nH]c4ccccc34)CC[C@H]12	none (no result: KCNQ2 enhance)
O=C1NC(=O)N(c2ccc(Cl)cc2)C(=O)/C1=C/c1coc2ccc(O)cc2c1=O	none (no result: KCNQ2 enhance)
Oc1cc(Cl)ccc1Oc1ccc(Cl)cc1Cl	none (no result: KCNQ2 enhance)
COc1ccc(CNCCc2ccccc2F)c(OC)c1C	none
CN1C(=O)NC(=O)[C@]2(Cc3ccccc3N3CCN(c4ccccc4)CC32)C1=O (stereo partly drawn)	none (no result: KCNQ2 enhance)
Cc1nn(Cc2ccccc2)c(C)c1C(=O)OCC(=O)Nc1cccc(S(N)(=O)=O)c1	none
Cn1c(O)c(C=NCCN2CCOCC2)c(=O)n(C)c1=S	none
CC(=O)OC(C)(C)/C=C/C(=O)C(C)(O)C1[C@H](O)C[C@@]2(C)C3CC=C4C(CC[C@@H](O)C4(C)C)[C@]3(CO)C(=O)C[C@]12C (stereo partly drawn)	KCNQ2 enhance 7.06 | Kir21 confirm inactive | HEK293 ctr inactive | CHO-K1 Tl ctr inactive | KCNQ1 sel pot inactive | KCNQ2 pot conf 9.0 | Kir2-1 sel inactive | KCNQ2 W236L pot inactive
CCn1nc(/C=C/c2ccccc2)nc2c(=O)n(C)c(=O)nc1-2	KCNQ2 enhance 7.86 | Kir21 confirm inactive | HEK293 ctr inactive | CHO-K1 Tl ctr 5.3 | KCNQ1 sel pot inactive | KCNQ2 pot conf 3.5 | Kir2-1 sel inactive | KCNQ2 W236L pot inactive
Cn1cc(C(O)CN2CCCCC2)c2ccccc21 (stereo not drawn)	none
CCCCCSc1cc(OC)c(CCNC)cc1OC	none | Kir21 confirm 43.0% | HEK293 ctr inactive
